KCNQ2 block = rat KCNQ2 potassium channel inhibitors, primary screen, cell-based, CHO-K1, FluxOR thallium flux, B-score; Potassium voltage-gated channel subfamily KQT member 2 (Rattus norvegicus), O88943; 20 min; active compounds read low; B-score at 10 µM; 310,000 compounds, 1.1% hits;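 active = fluorescence ratio B-score at most minus 3 library SDs, with starting brightness B-score within 2 library SDs, cut at about -5.5 in these data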
KCNQ2 enhance = potentiators of rat KCNQ2 potassium channel. Potassium voltage-gated channel subfamily KQT member 2 (Rattus norvegicus), O88943. CHO-K1 KCNQ2, FluxOR thallium flux fluorescence; active compounds read high. B-score at 10 µM. 310,000 compounds, 0.54% hits;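 active = fluorescence ratio B-score at least 3 SD of library B-scores, with initial fluorescence B-score within 3 of them, cut at about 5.3 in these data; same plate scores as AID 2156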;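 note: B-score of peak minus minimum over baseline fluorescence ratio after K+ and Tl+ stimulus; positive B-score means potentiation of KCNQ2 with more thallium influx and brighter signal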
Kir21 conf inh = mouse Kir2.1 channel blockers, retest, confirmation, cell-based, FluxOR thallium flux, duplicate; shares compounds with KCNQ2 enhance; Kir2.1-expressing cells, FluxOR thallium flux fluorescence; active compounds read low; Tl flux remaining, % of negative control (active compounds read low), % at 10 µM; 2,300 compounds, 41% hits;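 active = Primary-screen hit whose thallium flux fell at least 3 control SD below untreated wells in both duplicates, with normal baseline fluorescence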;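 note: 0% = blank wells without stimulus and 100% = stimulated no-compound controls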
Target sequence (P35561 whole entry, looked up): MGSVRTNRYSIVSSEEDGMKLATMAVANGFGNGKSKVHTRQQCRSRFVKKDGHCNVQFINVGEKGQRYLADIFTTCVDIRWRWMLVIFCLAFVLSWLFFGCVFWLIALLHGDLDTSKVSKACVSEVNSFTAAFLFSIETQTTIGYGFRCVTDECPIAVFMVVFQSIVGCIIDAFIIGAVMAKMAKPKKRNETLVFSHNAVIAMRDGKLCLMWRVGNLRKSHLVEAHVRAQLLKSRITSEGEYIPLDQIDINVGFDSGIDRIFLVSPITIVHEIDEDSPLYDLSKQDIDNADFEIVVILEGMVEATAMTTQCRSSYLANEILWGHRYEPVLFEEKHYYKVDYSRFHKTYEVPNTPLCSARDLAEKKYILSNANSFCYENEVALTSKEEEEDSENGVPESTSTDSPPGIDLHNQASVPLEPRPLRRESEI
HEK293 ctr = parental HEK293 activity in Kir2.1 inhibitor counter-screen. shares compounds with KCNQ2 enhance. parental HEK293 cells, FluxOR thallium flux fluorescence; 0% = unstimulated blank wells. FluxOR signal as % of negative control (100 = no effect), % at 10 µM. 2,300 compounds, 19% hits. AID 2105;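 active = dye signal at least 3 control SD above or below untreated wells in both duplicates, raw fluorescence within 3, either direction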;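 note: percent is based on the flux ratio of peak minus minimum fluorescence over baseline F0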
CHO-K1 ctr = nonspecific thallium flux increase in parental CHO-K1, confirmation, counter-screen for KCNQ2 potentiator project, cell-based, FluxOR thallium flux, duplicate; shares compounds with KCNQ2 enhance; parental CHO-K1 cells, FluxOR thallium flux fluorescence; zero = vehicle mean+3SD, 100% = vehicle-minus-blank window; activity increase over 3SD of controls, % at 10 µM; 1,200 compounds, 43% hits; AID 2282, 2010;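 active = signal rise of at least 3 SD above the untreated control mean, in both duplicate wells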;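 note: counter screen of KCNQ2 potentiator hits so any rise reflects channel-independent effects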
KCNQ1 pot spec = human KCNQ1 channel potentiation off-target, confirmation, selectivity assay for KCNQ2 potentiator project, cell-based, CHO, FluxOR thallium flux; 1,200 compounds, 28% hits; CHO KCNQ1 stable, FluxOR thallium flux fluorescence; beyond 3SD, as % of vehicle-control signal; activation over 3SD threshold, % at 10 µM; shares compounds with KCNQ2 enhance;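 active = fluorescence ratio rise of at least 3 SD of vehicle wells above their mean, in both replicate wells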;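 note: 0% = vehicle mean plus 3 SD and 100% = vehicle minus unstimulated blank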
KCNQ2 pot conf = rat KCNQ2 channel potentiators, confirmation, cell-based, CHO, FluxOR thallium flux, duplicate; AID 2287, 2010; potentiation, less the hit threshold, % at 10 µM; shares compounds with KCNQ2 enhance; 1,200 compounds, 68% hits; CHO-KCNQ2 cells, FluxOR thallium flux fluorescence;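 active = fluorescence ratio rising 3 SD or more over the vehicle control mean in both replicates, plus primary screen hit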;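 note: peak minus minimum thallium fluorescence divided by baseline after K/Tl stimulus; 0% = vehicle mean plus 3 SD and 100% = vehicle minus unstimulated blank difference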
Kir2-1 sel = mouse Kir2.1 channel activation off-target, confirmation, selectivity assay for KCNQ2 potentiator project, cell-based, HEK293, FluxOR thallium flux | shares compounds with KCNQ2 enhance | HEK293 Kir2.1, FluxOR thallium flux fluorescence | activity over 3SD threshold, % at 10 µM | 1,200 compounds, 2% hits | AID 2345, 2010;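 active = fluorescence ratio rise of at least 3 SD above the vehicle-control mean, seen in both replicates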;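 note: 0% = vehicle mean plus 3 SD and 100% = vehicle minus no-stimulus blank window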
KCNQ2 W236L pot = potentiators of retigabine-insensitive KCNQ2 W236L, mechanism study for KCNQ2 potentiator project, cell-based, rat KCNQ2 W236L, CHO, automated patch clamp; automated patch clamp current; current increase over 3SD of negative controls (%), active compounds read high, % at 25 µM; AID 2558, 2010; 940 compounds, 10% hits; shares compounds with KCNQ2 enhance;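 active = current increase at least 3 SD of the untreated controls above them in both duplicate recordings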
* hit, by the source's call; i = inactive; / = no result shown. Hits are enriched below; roughly 1.6% of the tested compounds scored in any of these assays.

SMILES | KCNQ2 block | KCNQ2 enhance | Kir21 conf inh | HEK293 ctr | others
CCn1nc(/C=C/c2ccccc2)nc2c(=O)n(C)c(=O)nc1-2 | i | 7.9* | i | i | CHO-K1 ctr=5.3*;KCNQ1 pot spec=-4;KCNQ2 pot conf=3.5*;Kir2-1 sel=-22;KCNQ2 W236L pot=i
Fc1ccc(CCNCc2ccc(Cl)c(Cl)c2)cc1 | i | / | 24%* | i
Cc1c(C(=O)N2CCC3(CC2)OCCO3)oc2ccc(S(=O)(=O)N3CCCCC3)cc12 | i | 2.3 | / | /
O=c1[nH]c(=S)n(C2CC2)c(O)c1C=Nc1ccc2c(c1)OCO2 | i | / | / | /
CCOc1cc(C2NCc3ccccc3-n3cccc32)ccc1O (stereo unspecified) | i | / | / | /
O=C1NC(=O)N(C2CCCCC2)C(=O)C1C1c2ccccc2C(=O)N1Cc1ccccc1 (stereo unspecified) | i | 0.12 | / | /
CN1CCC2(O)OCCCC2C1 (stereo unspecified) | i | / | / | /
CC[N+](C)(CC)CCCCOc1ccc2c(c1)C(=O)c1cc(OCCCC[N+](C)(CC)CC)ccc1-2 | i | 1.8 | / | /
O=C(CCC(=O)N1CC2C[C@@H](C1)Cn1c2cccc1=O)NCCc1ccccc1F | i | / | / | /
CCOc1cccc(CNCCc2c(C)[nH]c3ccc(OC(F)(F)F)cc23)c1O | i | / | 22%* | i
COc1ccc(-n2c(O)c(C=NCCN(C)C)c(=O)[nH]c2=O)cc1 | i | 0.02 | / | /
O=P1(Oc2ccccc2)CC=C[C@H](COCc2ccccc2)O1 (stereo partly specified) | i | / | / | /
COc1ccc(CCNCc2ccc(C)s2)cc1OC | i | 1.4 | / | /
NC(N)=N/N=C/c1ccc(N(c2ccccc2)c2ccccc2)cc1 | i | 2.4 | i | i
CCc1ccc(CNCCc2c[nH]c3ccccc23)cc1 | i | / | 18%* | i
CC[C@@H](C(N)=O)N1CCCC1=O | i | 0.64 | / | /
Cc1ccc(C(=O)N[C@@H](C)CN2C3=NC[C@H](Cc4ccccc4)N3C[C@H]2Cc2ccc(O)cc2)cc1Br | i | / | / | /
Cc1ccccc1-[n+]1c(-c2ccccc2)cc(-c2ccccc2)cc1-c1ccccc1 | -8.3* | -8.3 | 16%* | 57%*
Cc1cc([N+](=O)[O-])c(Cl)cc1NC(=O)C(C)C | i | 0.97 | / | /
Cc1ccc(-c2cc(-c3ccccc3)cc(-c3ccccc3)[n+]2-c2ccccc2C(=O)O)cc1 | i | / | / | /
Cc1cc(C)n(CCOC(=O)C2C(C=C(Cl)Cl)C2(C)C)n1 (stereo unspecified) | i | / | 43%* | i
COc1cc(CN2CCCC(C(=O)c3sccc3C)C2)cc(OC)c1O (stereo unspecified) | i | 0.28 | / | /
CCCCCSc1cc(OC)c(CCNC)cc1OC | i | 1.4 | 43%* | i
CCOC(=O)c1ccccc1C(=O)OCC | i | 0.49 | / | /

Screens: PubChem BioAssay, Johns Hopkins Ion Channel Center
